MARV entry inh: Marburg virus entry inhibition. Potency, µM (highest dose often 49.2 µM), for inactives: at the highest dose activity change, negative = inhibition, usual class: inhibitors. hit rate 6.5% among 18,000. Marburg virus pseudotype entry/binding inhibition, cell-based
Lassa entry: blocks Lassa virus binding or cell entry. Lassa virus pseudotyped entry inhibition, cell-based qHTS. Potency, µM (doses to about 49.2 µM), without a hit: top-dose activity change, negative = inhibition, hits mostly inhibitors. hit rate 4.1% among 18,000
* hit, by the source's call; ! = not confirmed by another sample; [ ] = another dose, or the depositor's remark. Most compounds without a hit are left out; they make up all but 8.6% or so of the library. Calls follow the shape of the full dose curve; tested in HEK293 cells. % is scaled to controls: 0 for no effect and ±100 for the full control effect; potency is read from the fitted curve at half-maximal effect.

For CCOC(=O)[C@]12C[C@@H]3CCN(C(=O)N(C(C)=O)[C@@H]1c1ccccc1)[C@@H]32 the results were MARV entry inh -9.4%[8.59 µM] and Lassa entry -0.7%[8.59 µM].
For C=C1C2CC[C@@]3(C)C(c4ccoc4)OC(=O)C[C@@]13OC1CC(=O)C(C)(C)C(CC(=O)OC)[C@]12C (some centres undefined) the results were MARV entry inh -8.1% and Lassa entry -18.9%.
Screening N#Cc1ccc2c(c1)C[C@]1(c3ccsc3)OC3=C(C(=O)OC4(CCCCC4)C3)[C@H]2O1 returned MARV entry inh inconclusive and Lassa entry -3.7%[8.59 µM].
`C=CCN=C1NC(c2cccc(F)c2)C(C(=O)OC)=C(C)N1Cc1ccccc1` (centres undefined) gave MARV entry inh inconclusive and Lassa entry -15.4%[8.59 µM].
Screening CCS(=O)(=O)N1CCC[C@H]2CN3CCc4cc(OC)ccc4[C@@H]3C[C@@H]21 returned MARV entry inh 3.4% and Lassa entry -6.1%.
`C/C=C/C/C=C/CCC(=O)[C@H]1O[C@H]1C(N)=O` gave MARV entry inh 15.8µM* and Lassa entry 15.8µM*.
For COC(=O)CC=C[C@@H](C)[C@H](O)c1ccccc1Br the results were MARV entry inh -21.6%[8.59 µM] and Lassa entry -19.4%[8.59 µM].
`CCc1cc(OC)c(C[C@H](C)N)cc1OC` gave MARV entry inh inconclusive and Lassa entry -12.9%[107 µM].
`c1nc(NC2CCNCC2)c2cc(-c3ccc4c(c3)OCO4)ccc2n1` gave MARV entry inh inconclusive and Lassa entry -4.7%.
Screening COC(=O)c1c(C(=O)OC)c2c3cc(OC)c(OC)cc3cc([Si](C)(C)C)n2c1C(=O)OC returned MARV entry inh 24.3%[8.59 µM] and Lassa entry -30.2%[8.59 µM].
For COC(=O)N[C@H](C(C(=O)OC)=C(C)NCc1ccccc1)c1ccco1 the results were MARV entry inh -23.9%[8.59 µM] and Lassa entry 12.9%[8.59 µM].
Screening Cc1ccc(C)c(CN2CCc3nnc(CNC(=O)c4cc(C)oc4C)n3CC2)c1 returned MARV entry inh active and Lassa entry -3.7%.
`COc1cc(O)c(C(=O)C=Cc2ccccc2)c(O)c1` gave MARV entry inh inconclusive and Lassa entry 12.3%[8.59 µM].
CC(C)C[C@H]1COc2cc(NC3CC3)ccc2S(=O)(=O)N1 was read as MARV entry inh 12.7% and Lassa entry -10.4%.
`CN(C)CCCSC(=N)N` gave MARV entry inh 14.1µM*! and Lassa entry -0.7%.
`O=C1CSC2(CCN(CCCN3c4ccccc4Sc4ccc(Cl)cc43)CC2)N1` gave MARV entry inh 22.4µM* and Lassa entry inconclusive.
For Cc1cc(C(=O)NCc2nnc3n2CCN(Cc2ccc(C)c(C)c2)CC3)c(C)o1 the results were MARV entry inh -15.2% and Lassa entry -13.9%.
CN(Cc1ccco1)Cc1cc(-c2ccnc3cc(Cl)ccc23)ccc1O was read as MARV entry inh -13.8% and Lassa entry -14.3%.
Screening CCOC(=O)c1ccc(O)cc1 returned MARV entry inh 13.0% and Lassa entry 6.8%.
CN(CCc1ccc(Cl)c(Cl)c1)CCN1CCCCCC1 was read as MARV entry inh 10µM* and Lassa entry inconclusive.
`COC(=O)C1=C(C)NC(C)=C(C(=O)OCCN(C)Cc2ccccc2)C1c1cccc([N+](=O)[O-])c1` (centres undefined) gave MARV entry inh 11.2µM* and Lassa entry 25.1µM*!.
`CC[C@@H]1/C=C/C=C/C[C@H](C)[C@@H](O)[C@](C)(O)C(=O)[C@H](C)[C@@H](O)[C@H](C)C(=O)[C@H](C)[C@@H](O)[C@H](C)/C=C/C(=O)O[C@H]2[C@@H](C)[C@@H](CC1)O[C@@]1(CC[C@@H](C)[C@@H](C[C@H](C)O)O1)[C@@H]2C` gave MARV entry inh 10µM* and Lassa entry 39.8µM*.
OC(CN1CCN(c2cccc(Cl)c2)CC1)C(c1ccccc1)c1ccccc1 (centres undefined) was read as MARV entry inh 35.5µM* and Lassa entry 28.2µM*.
For COC(=O)N[C@@H](c1cccs1)C(C(C)=O)C(=O)OC (some centres undefined) the results were MARV entry inh -12.2%[8.59 µM] and Lassa entry -11.1%[8.59 µM].
Screening Nc1ccc2cc3ccc(N)cc3nc2c1 returned MARV entry inh 10µM* and Lassa entry 25.1µM*.
Screening O=C(NCC1CCC2(CCN(Cc3ccccc3O)CC2)O1)C1CCCO1 (centres undefined) returned MARV entry inh -23.3% and Lassa entry -1.9%.
Screening CC(C)=CCc1c2c(c3occ(-c4ccc(O)cc4)c(=O)c3c1O)C=CC(C)(C)O2 returned MARV entry inh 22.4µM* and Lassa entry inconclusive.
Screening COc1ccc(CN2CCOc3ccc(CN4CCC(Oc5cccnc5)CC4)cc3C2)c(F)c1 returned MARV entry inh 11.2µM* and Lassa entry -7.9%.
CC(C)[C@@]1(NC(=O)[C@@H]2C[C@H]3c4cccc5[nH]cc(c45)C[C@@H]3N(C)C2)O[C@]2(O)[C@H]3CCCN3C(=O)CN2C1=O was read as MARV entry inh inconclusive and Lassa entry -12.4%[17.8 µM].
For COC(=O)C1=C(C(=O)OC)[C@@H]2N(Cc3ccccc3)c3ccccc3[C@@]23CCC(=O)N(CC2CC2)C3=N1 the results were MARV entry inh inconclusive and Lassa entry -5.7%[8.59 µM].
For CN(C)c1ccc(/C=C2/C(=O)Nc3ccccc32)cc1 the results were MARV entry inh 8.91µM* and Lassa entry inconclusive.
`CCC1OC(=O)C[C@@H](O)[C@H](C)[C@@H](O[C@@H]2O[C@H](C)C[C@H](N(C)C)[C@H]2O)[C@@H](CC=O)C[C@@H](C)C(=O)/C=C/[C@]2(C)OC2C1C` (some centres undefined) gave MARV entry inh 8.91µM* and Lassa entry 25.1µM*.
Screening Cc1nc(CC(=O)NCC2Cc3cc(F)cc(-c4ccc(F)c(C)c4)c3O2)cs1 (centres undefined) returned MARV entry inh inconclusive and Lassa entry -29.6%.
`Nc1ccc(O)c(C(=O)O)c1` gave MARV entry inh inconclusive and Lassa entry -7.0%.
Screening O=C(c1ccc(N2CCC(NCCCn3ncc4ccccc43)CC2)cc1)N1CCc2ccccc2C1 returned MARV entry inh 20µM* and Lassa entry inconclusive.
CC(C)=CCCC(C)=CCON=C1C[C@@H](O)[C@@H](O)[C@@H]2[C@H]3C(=O)N(Cc4ccccc4)C(=O)[C@@H]3CC[C@@H]12 was read as MARV entry inh 3.0%[8.59 µM] and Lassa entry -0.5%[8.59 µM].
Screening Nc1nc2c(ncn2C2OC(COC(=O)c3ccccc3)C(OC(=O)c3ccccc3)C2OC(=O)c2ccccc2)c(=O)[nH]1 (centres undefined) returned MARV entry inh -28.0% and Lassa entry 11.2µM*.
Screening O=C(c1cccs1)N1C[C@@H](O)[C@@H](n2cc(C3CC3)nn2)C[C@@H]1c1ccccc1 returned MARV entry inh -20.8% and Lassa entry 12.7%.
`CC(=O)N[C@@H](CSC(=O)[C@]1([C@@H](O)C(C)C)NC(=O)[C@H](C)[C@@H]1O)C(=O)O` gave MARV entry inh inconclusive and Lassa entry 3.55µM*.
Screening Oc1ccc([C@@H]2CNCCc3c2cc(O)c(O)c3Cl)cc1 returned MARV entry inh 10.7% and Lassa entry -14.3%.
Screening CC1=C[C@@H](COCc2ccccc2)O[C@@]2(C1)C(=O)N(CC1CC1)c1ccccc12 returned MARV entry inh 0.8%[8.59 µM] and Lassa entry -24.4%[8.59 µM].
